Measurements: PubChem BioAssay
The source made the active and inactive calls. Unless noted, how the calls were made is not given here.

Assays:
[1] = system: Wnt5a (protein binding on small-molecule microarray); test: Wnt5a binders on small-molecule microarray, primary screen, biophysical, 635/667 nm fluorescence (AID 1142); conditions: 635 nm fluorescence, higher = more signal;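 further: fluorescence read at 667 nm with signal to noise per printed feature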
[2] = cell viability in Huh7 cells, primary screen, cytotoxicity control for HCV replication inhibitor project, CellTiter-Glo luminescence, basal, 48 h (AID 1143); conditions: Huh7 HCV replicon, higher = more signal, called active from +8 up or from −8 down;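 further: Huh7 hepatoma cells carrying a hepatitis C replication reporter with no stimulus; test concentration not given here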
[3] = P. aeruginosa biofilm formation inhibitors, primary screen, PAO1 strain, BacTiter-Glo luminescence, LB-PBS (AID 1144); conditions: 12 h, higher = more signal
[4] = CREB reporter modulators without forskolin, primary screen, cell-based, PC12, CRE-LacZ reporter, unstimulated (AID 1145); conditions: no forskolin, luminescence, 4.5 h, higher = more signal, called active from +8 up or from −8 down
[5] = CREB reporter modulators under forskolin, primary screen, cell-based, PC12, CRE-LacZ reporter, forskolin-stimulated (AID 1146); conditions: luminescence, 4.5 h, higher = more signal, called active from +8 up or from −8 down;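 further: PC12 cells with 6xCRE LacZ reporter stimulated by forskolin 10 µM; beta-galactosidase reporter signal reflecting CREB driven transcription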
[6] = target: Streptavidin (Streptomyces avidinii) (UniProt P22629); test: streptavidin binders on small-molecule microarray, primary screen, artefact control for SMM compound annotation, biophysical, 635/667 nm fluorescence (AID 1147); conditions: streptavidin binding, higher = more signal;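 further: signal reflects streptavidin binding to arrayed compounds as a control protein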
Sequence of Streptavidin (Streptomyces avidinii) (P22629 whole entry, looked up): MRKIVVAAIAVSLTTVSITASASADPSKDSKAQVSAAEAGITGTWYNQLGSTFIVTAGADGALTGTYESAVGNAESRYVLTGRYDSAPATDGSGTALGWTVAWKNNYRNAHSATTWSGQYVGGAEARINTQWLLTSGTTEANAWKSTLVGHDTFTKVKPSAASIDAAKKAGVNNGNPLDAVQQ

[7] = small-molecule binders of probe aInhba, primary screen, biochemical, small-molecule microarray, 635/667 nm fluorescence (AID 1148); conditions: higher = more signal;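 further: score merges 667nm spot fluorescence with signal-to-noise for antibody binding to printed compounds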
Torsin-1A (Homo sapiens) [8] = target: Torsin-1A (Homo sapiens) (UniProt O14656); test: torsin A binders from cell lysate, primary screen, small-molecule microarray, wild-type, 635/667 nm (AID 1149); conditions: COS7 hTOR1A-WT lysate, 635 nm fluorescence, higher = more signal
Sequence of Torsin-1A (Homo sapiens) (O14656 whole entry, looked up): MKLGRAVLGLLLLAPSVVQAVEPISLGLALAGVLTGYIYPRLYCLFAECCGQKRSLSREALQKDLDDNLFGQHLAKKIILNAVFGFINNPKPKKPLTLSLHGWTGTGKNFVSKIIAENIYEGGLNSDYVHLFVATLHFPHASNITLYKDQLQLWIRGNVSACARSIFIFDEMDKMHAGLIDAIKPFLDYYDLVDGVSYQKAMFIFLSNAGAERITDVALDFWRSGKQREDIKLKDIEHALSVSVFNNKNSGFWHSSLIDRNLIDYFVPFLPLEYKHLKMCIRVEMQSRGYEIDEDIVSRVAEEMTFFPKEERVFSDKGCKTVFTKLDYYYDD

Torsin-1A (Homo sapiens) [9] = target: Torsin-1A (Homo sapiens) (UniProt O14656); test: small-molecule binders of mutant TOR1A in lysate, primary screen, cell lysate, small-molecule microarray, COS7 lysate, 635/667 nm fluorescence (AID 1150); conditions: COS7 hTOR1A mutant lysate, 635 nm fluorescence, higher = more signal;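 further: score pools 667 nm emission and signal to noise measuring lysate protein binding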
[10] = system: Sonic hedgehog protein (Shh); test: small-molecule binders of Shh protein, primary screen, biochemical, small-molecule microarray, 635/667 nm fluorescence (AID 1151); conditions: small-molecule microarray binding, 635 nm fluorescence; higher = more signal;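 further: Shh protein binding to compounds spotted on small-molecule microarray slides; score combines spot fluorescence intensity with signal-to-noise across triplicate slides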
[11] = E. coli DRC41 culture turbidity changes, primary screen, E. coli filamentation inducer project, strain DRC41, OD650, 48 h (AID 1152);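 further: E. coli MC1000 strain DRC41 lacking acrAB efflux pump and sulA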; conditions: E. coli DRC41 (acrAB sulA), higher = more signal, called active from +8 up or from −8 down
[12] = small-molecule binders of probe aLefty1, primary screen, biochemical, small-molecule microarray, 635/667 nm fluorescence (AID 1153); conditions: higher = more signal;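 further: score merges spot fluorescence with signal-to-noise ratio from the scanned slide images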
[13] = PSAC antagonists in infected red cells, primary screen, cell-based, P. falciparum Indochina, OD700, 1 h (AID 1154); conditions: P. falciparum Indochina infected RBC osmotic lysis, higher = more signal, called active from +8 up or from −8 down
[14] = PSAC antagonists in infected red cells, primary screen, cell-based, P. falciparum Indochina, OD700, 2 h (AID 1155);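 further: lysis reports solute entry through the parasite surface anion channel PSAC; channel blockers reduce lysis of infected cells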; conditions: P. falciparum Indochina infected erythrocytes, osmotic lysis OD700; higher = more signal, called active from +8 up or from −8 down
[15] = osmotic lysis modulators in infected erythrocytes, primary screen, PSAC antagonist project, cell-based, P. falciparum Indochina, OD700, 3 h (AID 1156); conditions: higher = more signal, called active from +8 up or from −8 down
[16] = PSAC antagonists in infected red cells, primary screen, cell-based, P. falciparum Indochina, OD700, 18 h (AID 1157); conditions: P. falciparum Indochina infected erythrocytes, osmotic lysis OD700, 18 h; higher = more signal, called active from +8 up or from −8 down
[17] = modulators of S6 phosphorylation in cells, primary screen, cell-based, A549, cytoblot, luminescence, serum-stimulated (AID 1158); conditions: A549 phospho-S6 cytoblot, 5 h, higher = more signal;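 further: serum-stimulated A549 lung adenocarcinoma cells; signal is phosphorylated S6 detected by cytoblot immunostaining with HRP secondary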
[18] = target: NADPH oxidase 2 (Homo sapiens) (UniProt P04839); test: NOX2-dependent H2O2 signal modulators, primary screen, NOX inhibitor project, cell-based, HEK293-NOX2, PMA-stimulated, Amplex Red fluorescence (AID 1159); conditions: 45 min, higher = more signal, called active from +8 up or from −8 down; further: test concentration not given here
Sequence of NADPH oxidase 2 (Homo sapiens) (P04839 whole entry, looked up): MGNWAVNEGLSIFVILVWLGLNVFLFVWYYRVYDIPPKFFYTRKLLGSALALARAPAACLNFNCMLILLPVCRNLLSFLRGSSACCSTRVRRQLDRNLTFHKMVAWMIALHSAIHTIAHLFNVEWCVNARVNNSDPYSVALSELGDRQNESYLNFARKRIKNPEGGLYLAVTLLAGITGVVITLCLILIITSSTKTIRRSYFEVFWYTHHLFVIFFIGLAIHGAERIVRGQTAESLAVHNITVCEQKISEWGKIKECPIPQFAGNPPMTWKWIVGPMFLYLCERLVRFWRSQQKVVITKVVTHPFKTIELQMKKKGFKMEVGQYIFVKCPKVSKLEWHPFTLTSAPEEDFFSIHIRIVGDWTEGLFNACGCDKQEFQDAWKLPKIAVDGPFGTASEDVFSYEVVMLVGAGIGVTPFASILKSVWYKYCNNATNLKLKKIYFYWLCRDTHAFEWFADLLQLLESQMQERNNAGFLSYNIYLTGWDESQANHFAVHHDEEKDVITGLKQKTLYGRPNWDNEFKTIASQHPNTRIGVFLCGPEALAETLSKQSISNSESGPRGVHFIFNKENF

[19] = target: NADPH oxidase 4 (Homo sapiens) (UniProt Q9NPH5); test: NOX4-dependent H2O2 signal modulators, primary screen, NOX inhibitor project, cell-based, HEK293-NOX4, tetracycline-induced, Amplex Red fluorescence (AID 1160); conditions: 45 min, higher = more signal, called active from +8 up or from −8 down
Sequence of NADPH oxidase 4 (Homo sapiens) (Q9NPH5 whole entry, looked up): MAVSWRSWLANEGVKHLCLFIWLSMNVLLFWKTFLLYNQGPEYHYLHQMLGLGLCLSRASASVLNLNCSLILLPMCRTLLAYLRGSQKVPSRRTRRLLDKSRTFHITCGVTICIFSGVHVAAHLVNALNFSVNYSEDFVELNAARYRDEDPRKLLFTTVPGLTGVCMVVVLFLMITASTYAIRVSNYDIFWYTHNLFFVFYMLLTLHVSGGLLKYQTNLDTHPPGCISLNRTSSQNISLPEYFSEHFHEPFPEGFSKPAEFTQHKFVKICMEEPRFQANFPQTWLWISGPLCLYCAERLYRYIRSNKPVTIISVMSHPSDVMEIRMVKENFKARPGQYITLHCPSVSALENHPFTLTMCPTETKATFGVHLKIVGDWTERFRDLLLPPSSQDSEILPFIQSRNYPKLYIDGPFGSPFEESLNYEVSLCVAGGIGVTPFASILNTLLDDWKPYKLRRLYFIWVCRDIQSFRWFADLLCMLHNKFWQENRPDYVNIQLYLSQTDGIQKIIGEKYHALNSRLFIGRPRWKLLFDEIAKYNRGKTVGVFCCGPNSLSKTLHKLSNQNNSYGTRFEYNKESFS

[20] = target: NADPH oxidase 5 (Homo sapiens) (UniProt Q96PH1); test: NOX5-dependent H2O2 signal modulators, primary screen, NOX inhibitor project, cell-based, HEK293-NOX5, Amplex Red fluorescence (AID 1161); conditions: HEK293-NOX5, ionomycin, 45 min, higher = more signal
Sequence of NADPH oxidase 5 (Homo sapiens) (Q96PH1 whole entry, looked up): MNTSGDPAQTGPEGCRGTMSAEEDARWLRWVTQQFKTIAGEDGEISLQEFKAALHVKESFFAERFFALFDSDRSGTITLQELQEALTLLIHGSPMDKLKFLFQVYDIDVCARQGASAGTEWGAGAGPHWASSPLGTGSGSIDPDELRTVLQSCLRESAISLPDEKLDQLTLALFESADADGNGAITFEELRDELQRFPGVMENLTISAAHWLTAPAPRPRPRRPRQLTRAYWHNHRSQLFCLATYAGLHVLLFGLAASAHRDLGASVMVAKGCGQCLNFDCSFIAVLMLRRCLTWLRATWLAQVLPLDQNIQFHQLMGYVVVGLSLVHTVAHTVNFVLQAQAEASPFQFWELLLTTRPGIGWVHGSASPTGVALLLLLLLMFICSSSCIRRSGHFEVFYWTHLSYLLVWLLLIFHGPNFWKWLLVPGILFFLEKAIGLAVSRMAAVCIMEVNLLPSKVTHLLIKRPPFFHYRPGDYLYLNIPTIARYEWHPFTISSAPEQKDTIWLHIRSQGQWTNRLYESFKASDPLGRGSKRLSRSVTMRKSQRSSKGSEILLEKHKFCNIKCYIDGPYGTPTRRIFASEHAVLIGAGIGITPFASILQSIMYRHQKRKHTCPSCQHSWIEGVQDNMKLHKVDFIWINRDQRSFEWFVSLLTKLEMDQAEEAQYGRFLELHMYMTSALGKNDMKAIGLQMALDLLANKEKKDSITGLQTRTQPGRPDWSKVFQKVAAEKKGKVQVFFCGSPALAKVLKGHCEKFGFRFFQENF

SMILES	composite z-score [1]	z-score [2]	z-score [3]	z-score [4]	z-score [5]	composite z-score [6]	composite z-score [7]	composite z-score (Torsin-1A (Homo sapiens) [8])	composite z-score (Torsin-1A (Homo sapiens) [9])	composite z-score [10]	z-score [11]	composite z-score [12]	z-score [13]	z-score [14]	z-score [15]	z-score [16]	z-score [17]	z-score [18]	z-score [19]	z-score [20]
COC(=O)[C@@]1(Cc2ccccc2)[C@H]2c3cc(C(=O)N(C)C)n(Cc4ccc(OC)c(OC)c4)c3C[C@H]2CN1C(=O)c1ccccc1	1.15	-2.81 (inactive)	0.655 (inactive)	0.394 (inactive)	0.786 (inactive)	1.43	0.498	0.406	1.16	-0.735	-1.95 (inactive)	0.211	3.81 (inactive)	1.2 (inactive)	0.688 (inactive)	1.11 (inactive)	-0.399	-0.415 (inactive)	-0.865 (inactive)	-0.0397
COCCOC(=O)N1C(=O)[C@@]2(c3cc(C#CC4(O)CCCCCC4)ccc31)[C@H](C(=O)Nc1nc3ccccc3s1)[C@H]1C(=O)O[C@H](c3ccccc3)[C@H](c3ccccc3)N1[C@@H]2c1ccccc1OCCO	0.82	-2.5 (inactive)	0.451 (inactive)	0.212 (inactive)	-0.192 (inactive)	0.845	-0.0762	0.61	0.144	0.976	0.736 (inactive)	0.282	2.48 (inactive)	1.81 (inactive)	0.895 (inactive)	0.948 (inactive)	0.476	1.85 (inactive)	0.572 (inactive)	0.908
COCC(=C=CC[C@H](O)c1ccccc1OCCO)CCO	0.0821	-0.231 (inactive)	-0.109 (inactive)	2.48 (inactive)	1.01 (inactive)	-0.193	0.115	0.871	0.542	1.09	0.0257 (inactive)	-0.206	2.69 (inactive)	-0.0718 (inactive)	-0.107 (inactive)	0.0371 (inactive)	-0.509	0.281 (inactive)	0.263 (inactive)	-0.397
O[C@@H](Cc1ccccc1)[C@@H](/C=C/C1CC1)NCc1cccc(Cl)c1	-1.11	-3.2 (inactive)	-0.852 (inactive)	4.76 (inactive)	-0.426 (inactive)	-1	-0.21	-1.12	-0.447	-1	-1.12 (inactive)	-0.0295	1.27 (inactive)	1.03 (inactive)	0.972 (inactive)	0.721 (inactive)	0.528	-0.115 (inactive)	-0.302 (inactive)	-2.08
CCCCN1CC=CC23O[C@@H]4C=CCOC(=O)[C@@H]4[C@H]2C(=O)N(CCCCCCO)[C@@H]3C1=O (stereo not given in full)	-0.575	0.205 (inactive)	1.05 (inactive)	-0.0899 (inactive)	1.12 (inactive)	-1.35	-0.249	-0.873	-0.748	-0.711	-0.413 (inactive)	-0.195	2.08 (inactive)	0.393 (inactive)	1.09 (inactive)	0.405 (inactive)	0.133	1.09 (inactive)	-0.282 (inactive)	1.63
CO[C@H]1O[C@H](CO)[C@@H](OC(=O)Nc2ccc(Br)cc2)[C@@H]2OC(=O)[C@H](Cc3cccc(Br)c3)C/C=C/C[C@@H](Cc3cccc(Br)c3)C(=O)O[C@@H]12	-0.149	-5.6 (inactive)	-2.06 (inactive)	-0.878 (inactive)	0.243 (inactive)	-0.174	0.0387	-0.541	0.384	1.58	1.7 (inactive)	-0.007	2.13 (inactive)	0.623 (inactive)	-0.147 (inactive)	0.951 (inactive)	0.0914	-1.42 (inactive)	-0.686 (inactive)	0.0667
CC(c1ccccc1)C(O)C1C=CC2C(=O)N(C)C(=O)C2N1NC(=O)OC(C)(C)C (stereo not given)	0.472	0.834 (inactive)	0.059 (inactive)	0.622 (inactive)	-0.434 (inactive)	2.15	0.19	0.516	1.13	-0.656	-0.288 (inactive)	0.839	0.667 (inactive)	0.871 (inactive)	-0.344 (inactive)	0.508 (inactive)	-0.683	-0.326 (inactive)	-0.289 (inactive)	-1.2
CCOc1ccc(N2C(=O)CSC2c2cccc([N+](=O)[O-])c2)cc1 (stereo not given)	0.124	-0.689 (inactive)	-0.245 (inactive)	-0.0243 (inactive)	-1.34 (inactive)	0.804	-0.0448	0.331	0.731	0.0304	0.379 (inactive)	0.166	0.289 (inactive)	0.285 (inactive)	0.85 (inactive)	0.0093 (inactive)	-0.287	-0.957 (inactive)	-0.214 (inactive)	0.887
